Test results taken from PubChem BioAssay (NCI).
This is part of a sample that, as a whole, favours compounds with a hit. Of some 79,000 tested, about 15% had one in any assay. Values without a mark were called inactive. Active and inactive are the calls of the source. Cut-off read from the data, not from the text of the source: active = growth inhibition above about 70%; inactive = the rest.

assay: NCI Yeast Anticancer Drug Screen. Data for the rad50 strain (AID 155);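 note: 0% = growth of vehicle-only cultures of the same strain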; settings: S. cerevisiae rad50 strain growth inhibition; at 50.0 µM; active compounds read high
Summary of the method: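 Inhibition values express reduced yeast growth in compound-treated cultures relative to vehicle-treated controls.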

Row | SMILES | growth inhibition
1 | CC/C(Cl)=N\OC(=O)Nc1ccccc1OC(F)(F)F | -24.1%
2 | CCCCCc1ccc2oc(=O)c3ccc(C)cc3c2c1O | -9.7%
3 | Cc1ccc2cccc3c2c1CC1(C3=O)S(=O)(=O)OCCOS1(=O)=O | 9.2%
4 | O=C(CC12C3C4C1C1C2C3C41CC(=O)NO)NO (configuration not stated) | -28.8%
5 | c1csc(CNc2cccc3ccccc23)c1 | 54.5%
6 | O=S(=O)(C/C=C/COc1ccccc1)c1ccc2ccccc2c1 | 3.05%
7 | NC1=NC(c2ccccc2)C2=C(N1)C(=O)N(c1ccc(Br)cc1)C2 (configuration not stated) | 43.3%
8 | CCc1cccc(NC(=O)c2cc(/C=C/c3ccccc3)[nH]c(=S)n2)c1 | -15.9%
9 | COC1C=C(Br)C(=O)C(C)O1 (configuration not stated) | 5.7%
10 | CCOC(=O)/C(=C\c1ccnc2ccccc12)P(=O)(OCC)OCC | 11.7%
11 | c1ccc(C2=NCCN2)nc1 | 8.1%
12 | O=C1/C(=C/c2ccc(O)c(O)c2)CC/C1=C\c1ccc(O)c(O)c1 | -18.9%
13 | CSc1ncc2c(n1)-c1ccccc1OC2N1CCCCC1 (configuration not stated) | 9.8%
14 | S=C(SSSC(=S)N(C1CCCCC1)C1CCCCC1)N(C1CCCCC1)C1CCCCC1 | 1.5%
15 | CCC[CH2][Ge]([CH2]CCC)([CH2]CCC)[O]C(=O)CCl | -14.2%
16 | Cc1ccc([N+](=O)[O-])cc1NC(=O)C(=O)C(C(=O)c1ccccc1F)C1OC(=O)c2ccccc21 (configuration not stated) | -3.1%
17 | CN1C=CCC(C=O)C1 (configuration not stated) | -13.5%
18 | O=C(C(O)c1ccccc1)N1CCCCC1 (configuration not stated) | 32.6%
19 | O=C(OCc1ccccc1)c1ccccc1-c1c2ccc(=O)cc-2oc2cc(OCc3ccccc3)ccc12 | 33.4%
20 | CCCCCCCC/C=C\CCCCCCCC(=O)O | 10.1%
21 | CCc1cccc[n+]1CC(=O)c1ccccc1 | -23.5%
22 | c1ccc(Sc2cccc3c(-c4ccccc4)c4cccc5c4c(c23)C[S+]5c2ccccc2)cc1 (configuration not stated) | 98.5% (active)

assay: NCI Yeast Anticancer Drug Screen. Data for the mec2-1 strain (AID 157); settings: S. cerevisiae mec2-1 strain, at 50.0 µM, active compounds read high
Summary of the method: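 Strain: mec2-1 (DNA repair/cell cycle alteration). Compound exposure, then growth measured; inhibition expressed relative to vehicle.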

Row | SMILES | growth inhibition
23 | CCCCCN1C(=O)N=NC1=S | 8.15%
24 | CCOC(=O)NC(=O)c1cn(CCCOC(=O)CCCCCCCCCCC(=O)OCCCn2cc(C(=O)NC(=O)OCC)c(=O)n(C)c2=O)c(=O)n(C)c1=O | 8.3%
25 | Cc1cc2[nH]c3ccccc3n2c(=O)c1N=Nc1ccccc1 | 4.65%
26 | COc1c(OC2OC(CO)C(O)C(O)C2O)cc2occ(-c3ccc4c(c3)OCO4)c(=O)c2c1O (configuration not stated) | -9.7%
27 | [O-][N+](=Nc1ccccc1Cl)c1ccccc1Cl | 16%
28 | O=C(c1ccccc1)c1cccc2c1ccc1ccccc12 | 38.9%
29 | CC1(O)Oc2c(cc(C(C)(C)C)cc2C(C)(C)C)C1=O (configuration not stated) | -10.1%
30 | [Mn+2].[NH-]CC(=O)NC(Cc1ccccc1)C(=O)O.[NH-]CC(=O)NC(Cc1ccccc1)C(=O)O (configuration not stated) | -11.3%
31 | CCCc1ccccc1[N+](=O)[O-] | -14.9%
32 | c1csc(-c2cc(-c3ccsc3)c(-c3cccs3)s2)c1 | -62.7%
33 | NC(=O)c1cccnc1 | -41.4%
34 | Cc1ccc([N+](=O)[O-])cc1N=C=O | -43.9%
35 | CC1=NNC(c2ccco2)C1 (configuration not stated) | 5.6%
36 | CCOC(=O)c1nc2c(Cl)c3ncccc3cc2[nH]c1=O | 11.1%
37 | COc1ccccc1C(=O)N/N=C/c1ccccc1Cl | 35.3%
38 | C=C(CC/C=C\CO)[Si](C)(C)C | -20.1%
39 | C=C(S(=O)(=O)CC)S(=O)(=O)CC | -7.75%
40 | Cc1ccc2cccc(N)c2n1 | -0.15%
41 | CC/C(Cl)=N\OC(=O)Nc1ccccc1OC(F)(F)F | -15.4%
42 | CCCCCc1ccc2oc(=O)c3ccc(C)cc3c2c1O | 8.7%

Row | SMILES | growth inhibition
43 | Cc1ccc2cccc3c2c1CC1(C3=O)S(=O)(=O)OCCOS1(=O)=O | 4.45%
44 | O=C(CC12C3C4C1C1C2C3C41CC(=O)NO)NO (configuration not stated) | -28.1%
45 | c1csc(CNc2cccc3ccccc23)c1 | 25%
46 | O=S(=O)(C/C=C/COc1ccccc1)c1ccc2ccccc2c1 | 2.65%
47 | NC1=NC(c2ccccc2)C2=C(N1)C(=O)N(c1ccc(Br)cc1)C2 (configuration not stated) | -7.75%
48 | CCc1cccc(NC(=O)c2cc(/C=C/c3ccccc3)[nH]c(=S)n2)c1 | -19.4%
49 | COC1C=C(Br)C(=O)C(C)O1 (configuration not stated) | 1.3%
50 | CCOC(=O)/C(=C\c1ccnc2ccccc12)P(=O)(OCC)OCC | 4%
51 | c1ccc(C2=NCCN2)nc1 | 0.9%
52 | O=C1/C(=C/c2ccc(O)c(O)c2)CC/C1=C\c1ccc(O)c(O)c1 | -23.9%
53 | CSc1ncc2c(n1)-c1ccccc1OC2N1CCCCC1 (configuration not stated) | 13.7%
54 | S=C(SSSC(=S)N(C1CCCCC1)C1CCCCC1)N(C1CCCCC1)C1CCCCC1 | 3.7%
55 | CCC[CH2][Ge]([CH2]CCC)([CH2]CCC)[O]C(=O)CCl | 31.7%
56 | Cc1ccc([N+](=O)[O-])cc1NC(=O)C(=O)C(C(=O)c1ccccc1F)C1OC(=O)c2ccccc21 (configuration not stated) | 5.7%
57 | CN1C=CCC(C=O)C1 (configuration not stated) | -4.5%
58 | O=C(C(O)c1ccccc1)N1CCCCC1 (configuration not stated) | 14.2%
59 | O=C(OCc1ccccc1)c1ccccc1-c1c2ccc(=O)cc-2oc2cc(OCc3ccccc3)ccc12 | 18%
60 | CCCCCCCC/C=C\CCCCCCCC(=O)O | -23.1%
61 | CCc1cccc[n+]1CC(=O)c1ccccc1 | 5.85%
62 | c1ccc(Sc2cccc3c(-c4ccccc4)c4cccc5c4c(c23)C[S+]5c2ccccc2)cc1 (configuration not stated) | 99.1% (active)
